Screen size: about 5,500 compounds; about 2,000 (36%) were called active. Another 18% or so got no clear call; they are omitted. No stated cut-off is given here; in the data, active means normalized growth mostly below about 0.91 (no sharp cut-off); inconclusive means no clear call, values can overlap the other calls; inactive means mostly above about 0.92. This is one part of the list.
Test: chemical genetic growth profiling, strain panel (AID 1159580);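 further: tested at 20 µM; growth read once vehicle control cultures reached saturation at 30 °C; 1 = growth at the plate median or of vehicle wells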
Details: S. cerevisiae deletion strains, growth OD

Measured: normalized growth

Cn1cc(C2=C(c3ccc(Cl)cc3Cl)C(=O)NC2=O)c2ccccc21
inactive: locus YAL040C, strain CLN3, stronger effect = lower value 1.02 | locus YCL061C, strain MRC1 (second series), stronger effect = lower value 1.01 | locus YDR363W, strain ESC2, stronger effect = lower value 1.01 | locus YER002W, strain NOP16, stronger effect = lower value 0.994 | locus YMR263W, strain SAP30, stronger effect = lower value 1.01 | locus YNL175C, strain NOP13, stronger effect = lower value 1 | locus YNL197C, strain WHI3, stronger effect = lower value 1 | locus YNL224C, strain SQS1, stronger effect = lower value 1.02 | locus YNL322C, strain KRE1, stronger effect = lower value 1 | locus YOR083W, strain WHI5 (second series), stronger effect = lower value 1.01 | locus YPL241C, strain CIN2, stronger effect = lower value 1.01

Source: PubChem BioAssay AID1159580 (chemical genetic matrix, 2015)
